The nature of experiment [1]: Cell Viability - MRC5 (AID 434; calls by dose curve;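 also: potency is read from the fitted curve at half-maximal effect; cells exposed to compound for 40 hours at 37 °C; potency reflects cytotoxicity seen as loss of intracellular ATP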). The settings on record: MRC5 lung fibroblast viability, qHTS. A digest of the protocol: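 qHTS cytotoxicity in human lung fibroblast MRC5 cells; 40 hr treatment, 37 °C; cellular ATP by luciferase luminescence; DMSO = 0%, 100 uM tamoxifen = 100% inhibition; Hill-fit AC50.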
Experiment [2] is described as follows: Cell Viability - SK-N-SH (AID 435; calls by dose curve; also: potency is read from the fitted curve at half-maximal effect). The note with it: SK-N-SH neuroblastoma cell viability qHTS. The procedure, abridged: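 qHTS cytotoxicity: CellTiter-Glo ATP luminescence after 40 h compound exposure of human neuroblastoma SK-N-SH cells at 37 °C. AC50 derived by Hill-equation fitting, with DMSO as basal and 100 uM tamoxifen as full inhibition.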
Experiment [3] is described as follows: Cellular Toxicity (caspase-3) HepG2 (AID 654). Also: potency is read from the fitted curve at half-maximal effect.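 As to caspase-3 activation: cells exposed to compound for 16 hours before reading; 0% = DMSO alone and 100% = caspase signal from 100 µM tamoxifen.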 A digest of the protocol:
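HepG2 cells (1500/well) were treated 16 h at 37 °C in complete medium, then caspase 3/7 activity was read by Caspase-Glo luminescence. Data were normalized to DMSO and 100 uM tamoxifen; AC50 came from Hill-equation fits of qHTS concentration-response.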

Experiment [4] is described as follows: Cellular Toxicity (caspase-3) HUV-EC-C (AID 656). A digest of the protocol:
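Luminescent Caspase-Glo 3/7 readout after 16 h, 37 °C compound exposure of HUV-EC-C endothelial cells, 1000 per well, complete medium. AC50 derived by Hill fitting, with DMSO as baseline and 100 uM tamoxifen as full activation.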

Experiment [5] is described as follows: Cellular Toxicity (caspase-3) Mesangial (AID 660).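 Also: cells exposed to compound for 16 h before the caspase read.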 The settings on record: mesangial cells, normalized: DMSO 0%, 100 µM tamoxifen 100%; at 91.7 µM (top of the series). A digest of the protocol:
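Human renal glomerular mesangial cells, 1000/well, 5 h at 37 C before 16 h compound treatment. Caspase-Glo 3/7 luminescence after 20 min; normalized to DMSO and 100 uM tamoxifen, AC50 from Hill fit.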

Experiment [6] is described as follows: Cellular Toxicity (caspase-3) H-4-II-E (AID 663).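 Also: cells exposed to compound for 16 hr before readout.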 The note with it: H-4-II-E rat hepatoma; Potency: caspase-3 activation; caspase-3 activation: at 92.2 µM (top of the series), scaled: DMSO 0%, 100 µM tamoxifen 100%. The procedure, abridged:
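Apoptosis induction is scored as increased luminescence from caspase 3/7 substrate cleavage in rat hepatoma H-4-II-E cells exposed to compound for 16 hr. Activity is scaled between DMSO and 100 uM tamoxifen.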

The nature of experiment [7]: Cellular Toxicity (caspase-3) Hek293 (AID 664).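 Also: cells exposed to compound for 16 h at 37 °C before readout.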 The settings on record: HEK293 caspase-3 activation, DMSO = 0%, 100 µM tamoxifen = 100%; at 92.2 µM (top of the series). The procedure, abridged: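 HEK293 cells in complete medium treated 16 h at 37 °C, then Caspase-Glo 3/7 luminescence read after 20 min at room temperature. Normalized to DMSO and 100 uM tamoxifen; AC50 from Hill fit of concentration-response.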

Experiment [8] is described as follows: Cellular Toxicity (caspase-3) N2a (AID 665).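 Also: compound exposure lasted 16 h at 37 °C before readout.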 The note with it: Potency: caspase-3 activation. The procedure, abridged: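 Mouse N2a neuroblastoma cells, 1500 per well, treated 16 h at 37 °C in complete medium; caspase-3/7 activity by Caspase-Glo luminescence after 1 h. Normalized to DMSO and 10 uM staurosporine; AC50 from Hill fits.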
Experiment [9] addresses Cytochrome P450 3A4 (Homo sapiens) (UniProt P08684). Nature of the experiment: qHTS Assay for Activators of Cytochrome P450 3A4 (AID 885). Also: nearly all actives have a fitted effect of over 65% in size. A digest of the protocol: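 Steps: enzyme/substrate mix dispensed; compound added, 10 min RT; NADPH regeneration solution added, 60 min RT; luciferin detection buffer stops reaction; 20 min later luminescence measured.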
Experiment [10] in a line: MultiTox-Fluor Cytotoxicity Assay - LYMP1-002 - Live Cells (AID 955). Also: potency is read from the fitted curve at half-maximal effect. A digest of the protocol: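 Human lymphoblastoid LYMP1-002 cells, 2500/well, treated 16 h at 37 C in complete medium. Live-cell protease activity via GF-AFC fluorescence (Ex/Em 405/510) after 60 min reagent incubation; AC50 from Hill fits.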
Experiment [11] is described as follows: Cell Viability - LYMP2-003 (AID 965).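 Also: cells exposed to compounds for 24 h before reading; nearly all actives have a fitted effect of over 50% in size.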 Also: potency is read from the fitted curve at half-maximal effect. The procedure, abridged: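 CellTiter-Glo luminescence quantified ATP loss after 24 h compound treatment of LYMP2-003 lymphoblastoid cells at 37 C. Titration series were fitted with the standard Hill equation to give AC50.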
For experiment [12], the target named is Peroxisome proliferator-activated receptor alpha (Homo sapiens) (UniProt Q07869). As to the kind of experiment: qHTS assay for small molecule agonists of the peroxisome proliferator-activated receptor alpha (PPARalpha) signaling pathway (AID 651778). Also: % of control where 0% means no effect. The settings on record: PathHunter PPARalpha complementation, chemiluminescence, 6 h; max response: hits give high values. A digest of the protocol:
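Chemiluminescence from complemented enzyme reported PPARalpha activation in cells after 6 hr of compound treatment at 37 C. The detection reagent was incubated for 60 min at room temperature, and compounds were scored as agonists.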

Experiment [13] can be described thus: qHTS assay for cell viability of HEK293 cells (AID 743288). Also: nearly all actives have a fitted effect of over 50% in size. Also: potency is read from the fitted curve at half-maximal effect. As to max response: % is scaled to controls: 0 for no effect and ±100 for the full control effect. The settings on record: ATP luminescence (CellTiter-Glo), 18 h; max response: hits give low values. A digest of the protocol: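 Total intracellular ATP, measured with a luciferase-coupled reagent, indicates the number of viable HEK293 cells. Exposure to test chemicals lasts 18 h at 37 C in 1,536-well format at 2,000 cells/well.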

The target of experiment [14] is Mitogen-activated protein kinase 10 (Mus musculus) (UniProt Q61831). Nature of the experiment: JNK3 AlphaScreen Assay (AID 530; active = well fitted curve in either direction with a large enough effect, not every such curve was filed as active;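 also: kinase came from lysate of stimulated human HepG2 cells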; also: potency is read from the fitted curve at half-maximal effect). A digest of the protocol: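 Compound titrations were preincubated 15 minutes at room temperature with substrate, antibody and pre-activated JNK3-containing HepG2 lysate. Reactions were started with 10 uM ATP and stopped with EDTA-containing bead buffer for AlphaScreen detection.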

The target in experiment [15] is Cytochrome P450 3A4 (Homo sapiens) (UniProt P08684). As to the kind of experiment: qHTS Assay for Inhibitors and Substrates of Cytochrome P450 3A4 (AID 884). Also: nearly all actives have a fitted effect of over 50% in size. Also: potency is read from the fitted curve at half-maximal effect. The procedure, abridged:
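20 nM human CYP3A4 with 25 uM Luciferin-PPXE (at KM) in 200 mM KPO4, preincubated 10 min with compound; NADPH regeneration started a 60 min RT reaction. Luciferin detected by luminescence, normalized to 57 uM ketoconazole as full inhibition.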

Several values for one entry are separate records, joined by “and”; a condition that tells them apart may be missing. Equal entries are not always repeated. Values without a mark were called inactive. Inconclusive results are not listed. Where a structure was tested more than once in an assay, its records may differ in their call. Activity calls are given as the source filed them. Unless noted, calls follow the shape of the dose curve; as a rule, active = well fitted curve in the direction sought with a large enough effect; inconclusive = small, poorly fitted or top-dose-only effect, or another doubt; inactive = no such curve, though single readings can be large; an effect the other way counts as inactive or inconclusive. Bounds are passed on as bounds.

Peroxisome proliferator-activated receptor alpha (Homo sapiens), sequence (Q07869 whole entry, looked up): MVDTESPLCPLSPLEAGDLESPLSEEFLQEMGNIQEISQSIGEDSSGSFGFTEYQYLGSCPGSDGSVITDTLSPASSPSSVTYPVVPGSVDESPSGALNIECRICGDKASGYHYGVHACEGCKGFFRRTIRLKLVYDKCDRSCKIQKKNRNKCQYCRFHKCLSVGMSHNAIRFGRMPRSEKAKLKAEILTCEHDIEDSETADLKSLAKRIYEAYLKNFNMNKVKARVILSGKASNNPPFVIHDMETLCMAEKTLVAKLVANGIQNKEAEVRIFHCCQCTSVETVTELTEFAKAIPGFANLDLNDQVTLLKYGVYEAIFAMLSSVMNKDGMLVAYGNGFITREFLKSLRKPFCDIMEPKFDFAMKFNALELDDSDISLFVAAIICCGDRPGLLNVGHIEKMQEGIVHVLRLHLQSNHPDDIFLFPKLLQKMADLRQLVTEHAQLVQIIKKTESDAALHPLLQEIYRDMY
Cytochrome P450 3A4 (Homo sapiens), sequence (P08684 whole entry, looked up): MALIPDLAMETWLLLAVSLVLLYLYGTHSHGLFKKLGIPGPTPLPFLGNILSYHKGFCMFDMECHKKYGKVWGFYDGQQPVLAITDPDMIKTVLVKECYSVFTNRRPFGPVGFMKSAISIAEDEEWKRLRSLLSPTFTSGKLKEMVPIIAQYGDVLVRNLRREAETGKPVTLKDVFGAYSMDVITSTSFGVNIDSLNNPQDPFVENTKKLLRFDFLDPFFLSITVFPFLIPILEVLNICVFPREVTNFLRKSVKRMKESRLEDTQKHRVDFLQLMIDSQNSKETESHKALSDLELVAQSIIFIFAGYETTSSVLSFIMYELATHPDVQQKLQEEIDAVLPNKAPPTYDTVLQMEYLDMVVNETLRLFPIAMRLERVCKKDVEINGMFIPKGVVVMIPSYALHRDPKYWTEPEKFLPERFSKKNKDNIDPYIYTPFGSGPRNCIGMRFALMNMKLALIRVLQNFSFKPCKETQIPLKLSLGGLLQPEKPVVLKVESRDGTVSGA

In the case of `CN(C)c1ccc(C2(c3ccc(N(C)C)cc3)OC(=O)c3cc(N(C)C)ccc32)cc1`, the Potency in [1] and in experiment [2] was more than 92 µM throughout. For the same molecule, the Potency result in experiment [3], in [4], in [8], in [9], in [10] and in experiment [11] was “inactive” each time. In addition, the caspase-3 activation in experiment [5] was 0.256%; in experiment [6], 0.305%; in experiment [7] it was -1.05%. For the same molecule, the max response was -2.57% in experiment [12] and -3.92% in experiment [13].

`O=Cc1ccc(Cl)c(Cl)c1`: the Potency in experiment [1] and in experiment [2] was more than 92 µM in each case. For the same molecule, the Potency result in [14], in experiment [3], in experiment [4], in experiment [8], in [15] and in experiment [10] was “inactive” throughout. In experiment [11], the Potency entry is “inactive”. The figures for the caspase-3 activation in [5], in experiment [6] and in experiment [7] were -1.53%, 0.309% and 1.45%, respectively. Further, the max response in experiment [12] is 1.8%; in experiment [13] it was -7.75%.

On to `ClC1=C(Cl)C(Cl)(Cl)C(Cl)=C1Cl`, for which the Potency in [1] was more than 92 µM; in experiment [2] it was more than 92 µM; in experiment [3] it was 10 µM (active); in experiment [13] it was 11.2 µM (active). The Potency entry in [14], in experiment [4], in experiment [8], in [15], in experiment [10] and in experiment [11] was “inactive” throughout. Besides, the caspase-3 activation is 0.653% in experiment [5], 4.97% in experiment [6] and 131% (active) in experiment [7]. Also, the max response in experiment [12] is -0.568% and 0.283%; in experiment [13], -13.8%.

On to `c1ccc2c(c1)-c1cccc3c1c-2cc1ccccc13`, for which the values for the Potency in experiment [1], in experiment [2] and in experiment [14] were more than 92 µM, more than 92 µM and 2.51 µM [activator] (active), respectively. For the same molecule, the Potency entry in experiment [3], in experiment [4], in [8], in experiment [15], in [10] and in [11] was “inactive” each time. The caspase-3 activation in experiment [5] was -0.695%; in experiment [6], 11.1%; in experiment [7] it was -2.54%. Moreover, the max response in [12] is -0.066% and -2.89%; in experiment [13], -13.5% and -14.9%.

In the case of `CNc1ccc(O)cc1`, the Potency is 23.5 µM (active) in experiment [2]; 12.6 µM (active) in experiment [15]; 12.6 µM (active) in experiment [10]; 5.01 µM (active) in experiment [11]; 35.5 µM (active) in experiment [13]. Further, the Potency entry in experiment [14], in experiment [3], in experiment [4], in experiment [8] and in experiment [9] was “inactive” in each case. Also, the caspase-3 activation was -3.33% in experiment [5], -5.23% in [6] and -11.1% in [7]. Further, in [12], the max response is -6.09%.

With `O=[N+]([O-])c1cc([N+](=O)[O-])c2ccc(S(=O)(=O)O)cc2c1O`, the Potency in experiment [1] and in experiment [2] was more than 92 µM throughout. The Potency result in experiment [3], in experiment [4], in experiment [8], in experiment [10] and in [11] was “inactive” throughout. Moreover, the caspase-3 activation was 1.36% in experiment [5], 0.036% in experiment [6] and 1.41% in [7]. In experiment [13], the max response was -2.67%.

Take `CN1[C@H]2CC(OC(=O)[C@H](CO)c3ccccc3)C[C@H]1[C@H]1O[C@H]12` (some centres not stated): the Potency in experiment [1] and in experiment [2] was more than 92 µM in each case. For the same molecule, the Potency entry in experiment [3], in experiment [4], in experiment [8], in experiment [10] and in experiment [11] was “inactive” throughout. In addition, the caspase-3 activation in experiment [5] was -0.382% and 0.0869%; in [6], 0.771% and -1.21%; in experiment [7] it was -1.68% and 4.08%. Further, the max response was -2.4% and 1.32% in [12]; -2.2% and 1.37% in experiment [13].

For the molecule `Cc1cccc(O)c1C`, the Potency in experiment [1] and in [2] was more than 92 µM in each case. Also, the Potency entry in experiment [14], in experiment [3], in experiment [4], in experiment [8], in experiment [15] and in experiment [10] was “inactive” in each case. The Potency entry in experiment [11] is “inactive”. Also, the caspase-3 activation in experiment [5] was -0.758%; in [6], 0.768%; in experiment [7], 0.349%. Besides, the max response in experiment [12] was -2.92%; in experiment [13], -3.02%.

Values taken from PubChem BioAssay (NCATS).
